ALDH1A1 inh – qHTS Assay for Inhibitors of Aldehyde Dehydrogenase 1 (ALDH1A1); Aldehyde dehydrogenase 1A1 (Homo sapiens), P00352; Purified ALDH1A1, NADH fluorescence, propionaldehyde substrate; Potency, µM (doses to about 75.3 µM), for the others: at the top dose activity, negative = inhibition, actives largely listed as inhibitors; 7.3% of 220,000 active; AID 1030, 2008;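 also: potency is read from the fitted curve at half-maximal effect; plate controls were no enzyme wells and a reference inhibitor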
HPGD inh – qHTS Assay for Inhibitors of HPGD (15-Hydroxyprostaglandin Dehydrogenase); 4.3% of 150,000 active; 15-hydroxyprostaglandin dehydrogenase [NAD(+)] (Homo sapiens), P15428; Potency, µM, for the others: at the top dose activity change, negative = inhibition, actives largely listed as inhibitors; purified HPGD, NADH fluorescence kinetic, PGE2 substrate; also: potency is read from the fitted curve at half-maximal effect
Target sequence (P15428 whole entry, looked up): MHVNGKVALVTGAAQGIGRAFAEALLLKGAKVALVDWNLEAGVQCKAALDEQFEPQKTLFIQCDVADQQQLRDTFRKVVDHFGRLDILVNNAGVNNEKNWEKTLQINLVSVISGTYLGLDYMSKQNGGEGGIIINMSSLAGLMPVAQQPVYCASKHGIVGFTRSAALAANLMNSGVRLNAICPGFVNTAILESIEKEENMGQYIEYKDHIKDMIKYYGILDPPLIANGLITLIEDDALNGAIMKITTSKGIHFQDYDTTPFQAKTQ
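20 nM HPGD preincubated 15 min at room temperature with compound in 50 mM Tris-HCl pH 8, 0.01% Tween 20. Started with 1 mM NAD+ and 30 uM prostaglandin E2; NADH fluorescence (360/450 nm) read 5 times over 30-s intervals, last minus first.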
PNC inhibitor – High Content Assay for Compounds that inhibit the Assembly of the Perinucleolar Compartment | 3.1% of 140,000 active | AID 2417, 2010 | activity change (PNC), negative = inhibition, % at 10 µM | PC3M PTB-GFP, PNC prevalence imaging, 16 h; stronger effect = lower value;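 active = readout at or below -70, meaning at least 70% loss of cells showing the perinucleolar compartment, a nuclear body marking cancer cells; inconclusive = readout between -30 and a set limit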;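 also: plate controls were DMSO wells for no effect and camptothecin positive control wells for full effect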
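PC3M cells stably expressing PTB-GFP, 750–1000 cells/well, treated 16 h at 37 °C with compound (23 nl of library stock), in duplicate. After paraformaldehyde fixation and Hoechst stain, imaged at 20x; PNC prevalence scored by image analysis.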
* hit, by the source's call; u = inconclusive; x = no result shown; ! = not confirmed by another sample; [ ] = remark or other dose. Sampled rows, rich in hits. Any-hit rate of the full collection: about 11%. Unless noted, calls follow the shape of the dose curve; as a rule, active = well fitted inhibition curve with a large enough effect (not every such curve was filed as active); inconclusive = small, poorly fitted or top-dose-only effect, or another doubt; inactive = no such curve, though single readings can be large or run the other way. Unless noted, % is scaled to controls: 0 for no effect and ±100 for the full control effect.

SMILES	ALDH1A1 inh	HPGD inh	PNC inhibitor
CC(SCCc1ccccn1)C(=O)O (centres undefined)	6.0%	-5.6%	-9.9
O=C(CN1CCOCC1)NCc1ccccc1	-6.2%	-11.1%	-17.0
COc1cccc(CNC(=O)C2CCN(S(=O)(=O)N3CCCCC3)CC2)c1	10µM*	-11.8%	11.3
CC(=O)c1cc2c(cc1NC(=O)CN1CCN(c3cccc(C(F)(F)F)c3)CC1)OCO2	299.0%	55.7%	-100.0*
CSc1nc(=S)c2[nH]c(=S)[nH]c2[nH]1	1.41µM*	x	x
O=C(COC(=O)C12CC3CC(CC(Br)(C3)C1)C2)Nc1cccnc1Cl	-5.8%	x	x
Cc1ccc(CN2CCN(CCCc3ccccc3)CC2CCO)cc1 (centres undefined)	28.2µM*	x	x
COc1cccc(CNC(=O)C(=O)NCC2CCCO2)c1 (centres undefined)	-10.0%	-4.2%	0.2
O=C(CCCc1c[nH]c2ccccc12)N1CCN(S(=O)(=O)c2cccs2)CC1	u	-2.9%	-5.2
Cc1ccc(C(=O)COC(=O)c2ccccc2N2C(=O)C3C4CCC(C4)C3C2=O)cc1C (centres undefined)	-4.0%	-11.0%	-18.4
CN(C)S(=O)(=O)c1cccc(CSc2cccc[n+]2[O-])c1	-1.2%	-13.5%	u
CN(C)C(=O)CCSc1nnc(-c2ccco2)o1	5.5%	x	x
CCCCC1=CC2=C(OC(C)=O)C(=O)C(C)(OC(=O)C3CCCC3)C(=O)C2=CO1 (centres undefined)	-3.6%	-20.9%	x
O=C(CCl)Nc1cccc(-c2cnc3ccccc3n2)c1	0.891µM*	-15.1%	u
Fc1ccc(Sc2cc(Cl)c(-c3ccccc3)nn2)cc1	u	-20.6%	113.4
Cc1ccc(S(=O)(=O)N2CCCC(C(=O)N(Cc3cccs3)C3CC3)C2)cc1 (centres undefined)	7.08µM*	-5.9%	u
COc1ccc(OC)c(CNC(=O)C2CCN(S(=O)(=O)N3CCCC3)CC2)c1	u	-8.9%	21.7
CC(C)Cn1c(-c2ccco2)n[nH]c1=S	u	u	-7.5
Cc1ccc(Nc2ncnc(N)n2)cc1C	-2.3%	x	x
COc1ccc(C(Nc2ccccn2)c2oc(CO)cc(=O)c2O)cc1 (centres undefined)	u	u	6.0
Cc1cc(C)c(C#N)c(SCC(=O)N2CCCCC2)n1	12.6µM*	-27.5%	18.1
COc1cccc2c1C(=O)c1c(O)c3c(c(O)c1C2=O)C[C@](O)(C(C)=O)C[C@H]3O[C@@H]1C[C@H](N)[C@H](O)[C@H](C)O1	-3.9%[20.9 µM]	-9.1%	x
Cc1cc(C(c2nnnn2Cc2ccccc2)N2CCOCC2)c(C)n1-c1ccc2c(c1)OCO2 (centres undefined)	12.6µM*	-12.4%	-6.3
Cn1c(Cl)c(C(=O)Nc2ccc(Cl)cc2)c2ccccc21	7.9%	-6.0%	51.9
COC(=O)c1cccc(NC(=O)CCc2ccccc2)c1	25.1µM*	25.1µM*	-27.8
SMILES	ALDH1A1 inh	HPGD inh	PNC inhibitor
COCCNC(=O)CN(C(=O)CCC(=O)Nc1nccs1)c1ccccc1OC	0.7%	-8.3%	-4.8
CN(C)CCCCSC(=N)N	25.1µM*!	2.1%	x
O=P(O)(CCCCP(=O)(O)CCc1ccccc1)CCc1ccccc1	9.8%	-6.2%	15.0
CC1CN(c2nnc(-c3ccccc3)c3ccccc23)CC(C)O1 (centres undefined)	16.5%	x	x
O=C(COC(=O)Cc1ccc(Br)cc1)NCC1CCCCC1	-9.1%	x	x
Cc1ccc(N/C=C(\C2OC(=O)c3ccccc32)[N+](=O)[O-])c(C)c1 (centres undefined)	3.55µM*	x	x
CS(=O)(=O)Nc1ccc(C(=O)N2CCCCC2)cc1	u	14.1µM*	14.0
O=c1[nH]c(/C=C\c2cccs2)nc(O)c1[N+](=O)[O-]	-7.1%	x	x
CC(C)CNC(=S)NC(=O)c1ccc(Cl)cc1Cl	22.4µM*	x	-5.0
Cc1cc2cc3c(cc2nc1SCc1ccccn1)OCCO3	-5.1%	-10.0%	u
CN1CCN(C(CNS(=O)(=O)c2ccc(Cl)cc2)c2cccnc2)CC1 (centres undefined)	-3.6%	-8.3%	-100.0*
CCOC(=O)C1=NN(C(C)=O)C2(CC(=O)N(c3cccc(C)c3)C2=O)C1 (centres undefined)	15.4%	0.2%	u
CCOc1ccc(C(=O)Nc2cccc(-c3nc4ccccc4[nH]3)c2C)cc1[N+](=O)[O-]	-0.2%	-8.4%	u
COc1c(O)ccc(C2NC(=O)NC(C)=C2C(=O)Nc2ccccc2C)c1[N+](=O)[O-] (centres undefined)	-6.8%	x	x
CCOC(=O)Cc1csc(N/N=C/c2ccccc2)n1	12.7%	-9.4%	-5.5
CCn1c(-c2ccco2)n[nH]c1=S	-4.9%	-22.7%	35.5
COCCCNC(=O)Cn1nnc(-c2ccccc2NC(=O)c2ccccc2F)n1	u	-0.8%	u
C=CCn1c(Cc2cccs2)nnc1SCC(=O)c1cccc(Br)c1	-13.5%	-23.5%	-0.6
CCN(CC)CCCNC(=S)N1CCn2c(nc3ccccc32)C1	6.6%	-13.4%	-116.4*
CCCOc1ccc(C(=O)NC(=S)Nc2nc3ccccc3s2)cc1	-6.8%	-4.3%	9.3
C=CC1=C(C)C2=Cc3c(C=C)c(C)c4[n]3[Sn+2][n]3c(c(C)c(CCC(=O)O)c3=CC3=NC(=C4)C(C)=C3CCC(=O)O)=CC1=N2	u	-19.4%	x
O=C(NNc1ccccc1[N+](=O)[O-])Nc1ccccc1	u	-12.9%	12.0
CCN(CC)S(=O)(=O)c1ccc(N2CCCCC2)c(NC(=O)/C=C/c2ccc(OC)c(OC)c2)c1	u	u	-5.8
CCCCOC(=O)C1CCCC(C(=O)OCCCC)N1 (centres undefined)	4.2%	-1.3%	u
CC(=O)c1cnc2n(c1=O)CCS2	9.5%	x	x
SMILES	ALDH1A1 inh	HPGD inh	PNC inhibitor
CCN(CC)S(=O)(=O)c1ccc(NC2CCCc3ccccc32)nc1 (centres undefined)	2.9%	-22.6%	-100.0*
Cc1ccc(NCC(=O)Nc2ccc(Br)cc2)cc1F	u	x	29.7
CCN=C1S/C(=C\c2cn(C(C)=O)nc2-c2ccccc2)C(=O)N1CC	u	u	-2.2
Cc1ccc(CNC(=O)CSc2n[nH]c(N)n2)cc1	-5.5%	1.3%	-92.8*
Cc1ccc(O)c(C(=O)c2cnc3c(c2)CN(C)C(=O)N3)c1	25.1µM*	28.2µM*	u
O=C(N/C(=C/c1cn(-c2ccccc2)nc1-c1ccccc1)C(=O)N1CCOCC1)c1ccccc1	u	-8.4%	u

Source: PubChem BioAssay
